From PubChem
Compounds with a hit are over-represented: about 4.3% of the library has one in this group of screens.
NadD inh = inhibitors of Staphylococcus aureus NadD; inhibition, % at 20 µM; 0.78% of 360,000 active; purified NadD enzyme, colorimetric absorbance read-out; in the data active = inhibition above about 26%
FAS TE block = FAS thioesterase (human) inhibition. P49327. 0.67% of 360,000 active. inhibition, % at 15 µM. recombinant FAS-TE, OMFH fluorogenic substrate, fluorescence endpoint;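 active = compounds whose normalised, plate-corrected inhibition of enzyme fluorescence in the single-dose primary screen is 50% or more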
Target sequence (P49327 whole entry, looked up): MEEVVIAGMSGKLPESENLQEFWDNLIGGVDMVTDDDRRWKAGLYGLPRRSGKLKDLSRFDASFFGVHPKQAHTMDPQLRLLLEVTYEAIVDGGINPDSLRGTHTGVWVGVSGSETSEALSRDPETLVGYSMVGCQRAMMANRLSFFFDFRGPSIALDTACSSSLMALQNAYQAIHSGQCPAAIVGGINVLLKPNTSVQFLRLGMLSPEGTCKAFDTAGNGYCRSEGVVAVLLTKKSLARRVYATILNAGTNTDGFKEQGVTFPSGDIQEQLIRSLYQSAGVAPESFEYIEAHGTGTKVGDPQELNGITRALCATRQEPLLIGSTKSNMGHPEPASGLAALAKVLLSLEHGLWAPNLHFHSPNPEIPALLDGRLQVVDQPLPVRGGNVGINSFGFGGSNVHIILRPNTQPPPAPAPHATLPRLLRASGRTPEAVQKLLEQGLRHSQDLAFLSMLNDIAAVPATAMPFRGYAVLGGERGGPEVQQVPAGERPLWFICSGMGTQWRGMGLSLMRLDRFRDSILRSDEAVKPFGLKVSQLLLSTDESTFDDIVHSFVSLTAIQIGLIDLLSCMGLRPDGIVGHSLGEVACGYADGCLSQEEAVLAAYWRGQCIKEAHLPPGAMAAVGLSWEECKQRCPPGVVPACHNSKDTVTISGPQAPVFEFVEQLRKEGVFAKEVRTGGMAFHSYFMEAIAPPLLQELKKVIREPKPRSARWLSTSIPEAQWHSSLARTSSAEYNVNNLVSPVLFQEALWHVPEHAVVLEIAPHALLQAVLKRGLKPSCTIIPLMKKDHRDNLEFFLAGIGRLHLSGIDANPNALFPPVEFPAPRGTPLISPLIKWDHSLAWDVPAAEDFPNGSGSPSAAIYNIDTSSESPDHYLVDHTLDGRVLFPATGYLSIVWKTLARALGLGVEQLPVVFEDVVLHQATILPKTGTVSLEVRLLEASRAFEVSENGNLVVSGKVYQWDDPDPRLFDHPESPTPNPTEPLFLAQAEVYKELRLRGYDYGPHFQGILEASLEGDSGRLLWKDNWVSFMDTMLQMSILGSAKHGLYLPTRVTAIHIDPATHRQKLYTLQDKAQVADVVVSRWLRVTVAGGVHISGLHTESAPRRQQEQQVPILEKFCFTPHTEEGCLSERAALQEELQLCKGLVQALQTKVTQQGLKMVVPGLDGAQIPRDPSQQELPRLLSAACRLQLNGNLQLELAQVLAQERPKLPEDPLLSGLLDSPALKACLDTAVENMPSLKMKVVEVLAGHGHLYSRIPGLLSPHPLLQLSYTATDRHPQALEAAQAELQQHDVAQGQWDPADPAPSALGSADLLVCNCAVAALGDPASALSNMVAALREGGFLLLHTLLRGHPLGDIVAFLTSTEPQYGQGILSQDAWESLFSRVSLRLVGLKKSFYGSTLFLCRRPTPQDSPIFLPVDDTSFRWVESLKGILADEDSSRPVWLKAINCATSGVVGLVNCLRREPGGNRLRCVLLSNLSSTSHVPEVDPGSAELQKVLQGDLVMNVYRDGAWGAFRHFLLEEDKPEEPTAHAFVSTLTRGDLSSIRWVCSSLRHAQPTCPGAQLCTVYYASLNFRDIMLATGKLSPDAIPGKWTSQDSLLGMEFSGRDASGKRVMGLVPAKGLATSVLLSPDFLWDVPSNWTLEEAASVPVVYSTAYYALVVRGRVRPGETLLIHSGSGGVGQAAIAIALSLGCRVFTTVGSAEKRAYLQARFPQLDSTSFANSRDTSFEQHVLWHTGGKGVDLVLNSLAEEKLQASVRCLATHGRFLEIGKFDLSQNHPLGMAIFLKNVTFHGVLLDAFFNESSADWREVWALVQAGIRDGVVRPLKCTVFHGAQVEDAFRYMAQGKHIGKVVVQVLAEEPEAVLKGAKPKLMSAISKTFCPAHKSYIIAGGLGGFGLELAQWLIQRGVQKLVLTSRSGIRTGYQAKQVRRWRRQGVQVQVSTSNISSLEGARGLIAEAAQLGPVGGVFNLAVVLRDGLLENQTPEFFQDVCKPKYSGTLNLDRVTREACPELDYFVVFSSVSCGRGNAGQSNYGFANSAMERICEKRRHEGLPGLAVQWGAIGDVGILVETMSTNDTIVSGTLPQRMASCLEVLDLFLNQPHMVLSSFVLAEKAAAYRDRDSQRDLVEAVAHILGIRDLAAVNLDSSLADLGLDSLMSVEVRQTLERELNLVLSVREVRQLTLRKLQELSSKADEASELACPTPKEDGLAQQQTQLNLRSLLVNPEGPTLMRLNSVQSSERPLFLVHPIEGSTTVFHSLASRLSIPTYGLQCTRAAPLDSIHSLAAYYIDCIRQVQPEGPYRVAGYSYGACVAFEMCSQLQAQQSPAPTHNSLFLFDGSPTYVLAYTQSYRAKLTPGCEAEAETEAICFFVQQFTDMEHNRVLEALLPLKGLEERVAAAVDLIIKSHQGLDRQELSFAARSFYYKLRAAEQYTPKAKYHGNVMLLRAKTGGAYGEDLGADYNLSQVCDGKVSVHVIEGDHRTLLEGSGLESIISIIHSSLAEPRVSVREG
rCAG RNA binder = molecules binding r(CAG) RNA repeats; r(CAG) RNA repeat, TO-PRO-1 dye displacement fluorescence; AID 651821; 1.3% of 370,000 active; inhibition, % at 3 µM;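 active = inhibition above the plate cutoff, the mean of all test compounds on that plate plus 3 SD, cut at about 35% in these data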;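 also: higher means more dye released from RNA so lower well fluorescence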
GRIN3A LBD mod = modulators (binders) of human NR3A ligand-binding domain | NR3A LBD differential scanning fluorimetry, Tm shift; 0% = protein alone, 100% = glycine-bound protein | Tm shift relative to glycine control, % at 25 µM | 2.5% of 340,000 active | AID 1259313;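 active = melting temperature shift of at least 10% of the positive control shift, at one fixed dose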
Numbers stand for hits.

C=CCc1cccc(CNc2nc3ccccc3n2C(C)C)c1O was read as NadD inh inactive, FAS TE block inactive, rCAG RNA binder inactive and GRIN3A LBD mod 11.
For O=C(O)c1ccc(-c2noc(-c3cccc(C(F)(F)F)c3)n2)cc1 the results were NadD inh inactive, FAS TE block inactive, rCAG RNA binder inactive and GRIN3A LBD mod 13.
Cc1ccc(-c2nc(C=Nc3ccc(O)cc3)c(O)o2)cc1 was read as NadD inh inactive, FAS TE block inactive, rCAG RNA binder inactive and GRIN3A LBD mod 11.
Screening COC(=O)[C@]12C[C@H](CC(=O)NCc3ccc(C)o3)C(=O)N(Cc3ccc(Cl)cc3Cl)C1=C[C@H](C1CCCC1)O[C@@H]2C returned rCAG RNA binder inactive.
Screening Cc1ccc(Nc2ccc(C(=O)NCCc3ccccc3)cn2)cc1 returned NadD inh inactive, FAS TE block inactive, rCAG RNA binder inactive and GRIN3A LBD mod 24.
CN=Cc1nc(-c2ccccc2)oc1O was read as NadD inh inactive, FAS TE block inactive, rCAG RNA binder inactive and GRIN3A LBD mod inactive.
For COc1ccc(NC(=S)Nc2ccc3nsnc3c2)cc1 the results were NadD inh inactive, FAS TE block inactive, rCAG RNA binder inactive and GRIN3A LBD mod 24.
For Fc1ccc(-c2cc(C(F)(F)C(F)F)[nH]n2)cc1 the results were NadD inh inactive, FAS TE block inactive, rCAG RNA binder inactive and GRIN3A LBD mod 10.
CCN(CC)S(=O)(=O)c1ccc(N2CCCC2)c(NS(=O)(=O)c2ccc(F)cc2)c1 was read as NadD inh inactive, FAS TE block inactive, rCAG RNA binder inactive and GRIN3A LBD mod inactive.
`CCOC(=O)CC(=O)CSc1nc(N)c(C#N)c(-c2ccc(Cl)cc2)c1C#N` gave NadD inh inactive, FAS TE block inactive, rCAG RNA binder inactive and GRIN3A LBD mod 16.
`CCOC(=O)c1c(N)sc2c1CCC(CC)C2` (stereo unspecified) gave NadD inh inactive, FAS TE block inactive, rCAG RNA binder inactive and GRIN3A LBD mod inactive.
For COc1ccccc1[C@@H]1C(c2cccc(C)c2)=NN(c2ccccc2)[C@H]1C(=O)N1CCOC1=O the results were NadD inh inactive, FAS TE block 74, rCAG RNA binder inactive and GRIN3A LBD mod inactive.
CCCCC(=O)NC(=S)Nc1cc(C(=O)O)ccc1OC was read as NadD inh inactive, FAS TE block inactive, rCAG RNA binder inactive and GRIN3A LBD mod inactive.
`N#Cc1ccccc1N1CCN(C(=O)C2CCN(c3ncnc4c3sc3cccc(F)c34)CC2)CC1` gave rCAG RNA binder inactive.
`COc1cc(/C=N/NC(=O)c2ccccc2)ccc1O` gave NadD inh inactive, FAS TE block inactive, rCAG RNA binder inactive and GRIN3A LBD mod inactive.
For Cc1cccc(NC(=O)c2ccc(-c3ccccc3[N+](=O)[O-])o2)c1 the results were NadD inh inactive, FAS TE block inactive, rCAG RNA binder inactive and GRIN3A LBD mod 27.
Screening Cc1ccc(OCc2nnc(SCC(=O)N3CCOCC3)n2C)cc1 returned NadD inh inactive, FAS TE block inactive, rCAG RNA binder inactive and GRIN3A LBD mod 16.
Screening CCC1CCCCN1C(=O)CSc1nc2c([nH]c3ccccc32)c(=O)n1C (stereo unspecified) returned NadD inh inactive, FAS TE block inactive, rCAG RNA binder inactive and GRIN3A LBD mod 16.9.
Screening Cc1ccc2nc(NC(=O)CCNS(=O)(=O)c3cccs3)sc2c1 returned NadD inh inactive, FAS TE block inactive, rCAG RNA binder inactive and GRIN3A LBD mod inactive.
For COC(=O)C1=C(C)N(Cc2ccccc2C(F)(F)F)C(=NCc2ccc(OC)cc2)NC1c1cccc(F)c1 (stereo unspecified) the results were rCAG RNA binder inactive.
`Nc1[nH]c(C(=O)c2ccccc2)c(-c2ccccn2)c1C(=O)c1c[nH]c2ccc(F)cc12` gave rCAG RNA binder inactive.
`Cc1ccc(-c2ccc(/C=N/NC(N)=S)o2)cc1` gave NadD inh inactive, FAS TE block inactive, rCAG RNA binder inactive and GRIN3A LBD mod inactive.
`N#Cc1ccc(C(=O)NCC2CCN(C(=O)C(=O)c3cccs3)CC2)cc1` gave rCAG RNA binder inactive.
Screening CCN(C)C(=O)CNc1nnnn1-c1ccccc1 returned rCAG RNA binder inactive.
Screening CCCCc1ccc(-c2csc(/C(C#N)=C\c3ccc(C)o3)n2)cc1 returned NadD inh inactive, FAS TE block inactive, rCAG RNA binder inactive and GRIN3A LBD mod inactive.
C=C(C)[C@@H]1CC2=C(OC)C(CC=C(C)C)(CC=C(C)C)C(=O)C(C(=O)c3ccccc3)=C2O1 was read as rCAG RNA binder inactive.
Screening CCOC(=O)c1ccc(N=c2scc(C)n2CC)cc1 returned NadD inh inactive, FAS TE block inactive, rCAG RNA binder inactive and GRIN3A LBD mod inactive.
COC(=O)[C@]12C[C@H](CC(=O)NCCc3ccccc3OC)C(=O)N(Cc3ccc4c(c3)OCO4)C1=C[C@H](C(C)(C)C)O[C@@H]2C was read as rCAG RNA binder inactive.
CCOC(=O)c1ccc(NC(=S)NCCC2=CCCCC2)cc1 was read as NadD inh inactive, FAS TE block inactive, rCAG RNA binder inactive and GRIN3A LBD mod 13.
CCOC(=O)C1=C(CSc2nc3c(cc2C#N)CN(C)CC3)OC(N)=C(C#N)C1c1ccccc1 (stereo unspecified) was read as NadD inh inactive, FAS TE block inactive, rCAG RNA binder inactive and GRIN3A LBD mod inactive.
COc1ccc(CC(=O)Nc2ccc(S(=O)(=O)Nc3cc(C)on3)cc2)cc1OC was read as NadD inh inactive, FAS TE block inactive, rCAG RNA binder inactive and GRIN3A LBD mod inactive.
Screening CC1CCc2c(sc(NC(=O)Cn3nc(C(F)(F)F)c4c3CCCCC4)c2C#N)C1 (stereo unspecified) returned NadD inh inactive, FAS TE block inactive, rCAG RNA binder inactive and GRIN3A LBD mod 16.
Screening O=[N+]([O-])c1cc(S(=O)(=O)NCc2ccco2)ccc1NN=Cc1ccccn1 returned rCAG RNA binder inactive.
`Cc1cccc(-c2cccc3c4c([nH]c23)[C@@H]2C[C@H]3[C@@H](C(=O)N2CC4)[C@H](C)ON3C)c1` gave rCAG RNA binder inactive.
Screening COc1ccc(/C=C/C(=O)NCC(=O)N/N=C(/C)c2ccco2)cc1 returned NadD inh inactive, FAS TE block inactive, rCAG RNA binder inactive and GRIN3A LBD mod 13.7.
For Cc1ccccc1OCC(=O)Nc1ccc2c(c1)Cc1ccccc1-2 the results were NadD inh inactive, FAS TE block inactive and GRIN3A LBD mod inactive.
Screening CCCCOCCCNC(=O)C[C@H]1C[C@@]2(C(=O)OC)C(=C[C@H](C(C)(C)C)O[C@@H]2C)N(CCC2=CCCCC2)C1=O returned rCAG RNA binder inactive.
`CN(C)C(=O)CCc1ccc2c3c([nH]c2c1)[C@]1(CCC2CCCC2)[C@@H](C(=O)N2CCOCC2)C[C@H](CC(=O)NCCc2ccccn2)C(=O)N1CC3` gave NadD inh inactive, FAS TE block inactive, rCAG RNA binder inactive and GRIN3A LBD mod inactive.
NC(=S)N/N=C\c1ccc(-c2cccc(Cl)c2Cl)o1 was read as NadD inh inactive, FAS TE block inactive, rCAG RNA binder inactive and GRIN3A LBD mod 27.
CCOc1ccc(/C=N/NC(=O)Cc2csc(Nc3cccc(C(F)(F)F)c3)n2)c(OCC)c1 was read as NadD inh inactive, FAS TE block inactive, rCAG RNA binder inactive and GRIN3A LBD mod 10.
COC(=O)[C@H](C(C)C)N(CCCc1cn(CC2CCCCC2)nn1)S(=O)(=O)c1ccc(F)cc1Br was read as rCAG RNA binder inactive.
